The record followed here is PubChem BioAssay (NCI).

Test systems include DU-145 prostate; K-562 leukemia; MALME-3M melanoma; MDA-MB-231 breast; RXF 393 renal; SF-268 CNS; SF-295 CNS; SF-539 CNS; UACC-257 melanoma; M14 melanoma.
Test in all cases: NCI-60 one-dose screen, 48 h (100 = growth as untreated, 0 = no growth, -100 = all killed)
Common to all, as to conditions: 10 µM unless noted

The panel holds about 83,000 compounds, 20% with a hit somewhere; the sample as a whole holds those more often.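 How to read the values: 0–100, growth inhibition (40 = 60% inhibited); 0, no net growth; -100 to 0, cell death (-40 = 40% of starting cells died; -100 = all dead).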 Unmarked numbers belong to inactive results. Active and inactive are the calls of the source. How the source made its calls: active means growth percent below 10; inactive means the rest.

Take `CCCCCCCCCCCCNC(=O)[C@H]1CSC(c2cc3ccccc3s2)N1` (stereo not given in full): the growth in the assay with DU-145 prostate was -57.1% (active); in the assay with K-562 leukemia it was -55.8% (active); in the assay on MALME-3M melanoma, 15.4%; in the assay on MDA-MB-231 breast, -86.9% (active); in the assay with RXF 393 renal, -78.5% (active); in the assay on SF-268 CNS it was -74% (active). In addition, the growth in the assay on SF-295 CNS was 18.9%; in the assay on SF-539 CNS, -68.1% (active); in the assay with UACC-257 melanoma, 17.6%; with M14 melanoma, -89% (active).
Turning to `Cc1nc2c3c(ncn2n1)Oc1c(c(=O)[nH]c2ccccc12)C3c1ccc(Cl)cc1` (stereo not given), the growth was 112% in the assay with DU-145 prostate; 94.3% in the assay on K-562 leukemia; 105% in the assay with MALME-3M melanoma; 87.9% in the assay on MDA-MB-231 breast; 113% in the assay with RXF 393 renal; 85.7% with SF-268 CNS. The growth was 96.2% with SF-295 CNS, 93.4% with SF-539 CNS, 105% in the assay on UACC-257 melanoma and 105% with M14 melanoma.
For the molecule `CC(=O)c1cc2c(N)c(C(=O)Nc3cccc4c3OCCO4)sc2nc1C`, the growth in the assay on DU-145 prostate was 104%; with K-562 leukemia, 74.7%; with MALME-3M melanoma, 101%; in the assay on MDA-MB-231 breast it was 100%; in the assay with RXF 393 renal, 99.2%; in the assay with SF-268 CNS it was 96.3%. In addition, the growth with SF-295 CNS is 92.8%; in the assay on SF-539 CNS it was 100%; in the assay on UACC-257 melanoma, 99.5%; in the assay on M14 melanoma it was 94.4%.
As to `Oc1ccc(Cl)cc1-c1cc(-c2ccc(F)cc2)n[nH]1`, the growth with DU-145 prostate is 75.9%; with K-562 leukemia it was 63.2%; in the assay on MALME-3M melanoma, 77.8%; in the assay with MDA-MB-231 breast, 27.3%; in the assay on RXF 393 renal it was 73.4%; with SF-268 CNS, 63.6%. The growth in the assay with SF-295 CNS was 49.2%; with SF-539 CNS, 90.1%; with UACC-257 melanoma it was 96.6%; in the assay on M14 melanoma it was 76.6%.
For the molecule `CC(C)(C)n1cc(-c2ccnc(NCCNS(=O)(=O)c3ccc(C(F)(F)F)cc3)c2)c(-c2cccc(O)c2)n1`, the growth is 75.7% in the assay on DU-145 prostate; 7.42% (active) in the assay with K-562 leukemia; 42.3% in the assay with MALME-3M melanoma; 46% with MDA-MB-231 breast; 37% with RXF 393 renal; 56.6% in the assay on SF-268 CNS. In addition, the growth in the assay with SF-295 CNS was 44.3%; in the assay with SF-539 CNS it was 54%; with UACC-257 melanoma it was 47.2%; in the assay with M14 melanoma it was 44.7%.
Turning to `O=C(Nc1ccncc1)C(=O)c1cn(S(=O)(=O)c2ccc(Br)cc2)c2ccccc12`, the growth is 62.6% in the assay with DU-145 prostate; 26.5% with K-562 leukemia; 49.6% with MALME-3M melanoma; 43% in the assay on MDA-MB-231 breast; 60.1% with RXF 393 renal; 52.2% in the assay on SF-268 CNS. Also, the growth in the assay on SF-295 CNS was 29.6%; with SF-539 CNS, 43.8%; in the assay with UACC-257 melanoma, 69.4%; in the assay with M14 melanoma, 31.6%.
For `COc1ccc(C(=O)N2NC(=O)/C(=C/c3ccc(Br)cc3)N=C2c2ccccc2)cc1`, the growth in the assay on DU-145 prostate is 102%; with K-562 leukemia it was 81.8%; in the assay with MALME-3M melanoma it was 90.3%; with MDA-MB-231 breast, 83.3%; with RXF 393 renal, 99.9%; with SF-268 CNS, 89.8%. Further, the growth was 92.7% in the assay on SF-295 CNS, 76.8% in the assay with SF-539 CNS, 95.5% with UACC-257 melanoma and 79.2% with M14 melanoma.
Turning to `C/C=C/C1=CN2C(=O)c3cc(OC4OC(C)C(NC)C(C)(O)C4O)c(C)cc3N=C[C@@H]2C1` (stereo not given in full), the growth with DU-145 prostate was -18.6% (active); in the assay with K-562 leukemia it was 5.83% (active); in the assay on MALME-3M melanoma, -43% (active); in the assay on MDA-MB-231 breast, 15.7%; with RXF 393 renal, -44.9% (active); in the assay on SF-268 CNS it was -28.8% (active). For the same molecule, the growth with SF-295 CNS was -23.1% (active); in the assay on SF-539 CNS it was -44.9% (active); in the assay on UACC-257 melanoma it was -1.62% (active); with M14 melanoma it was -60.5% (active).
On to `C=C1c2nc3ccccc3n2C=C(c2ccc(Cl)cc2)N1Cc1ccccc1`, for which the growth was 103% in the assay with DU-145 prostate; 59.1% in the assay with K-562 leukemia; 94.5% with MALME-3M melanoma; 85.4% in the assay with MDA-MB-231 breast; 65.7% in the assay on RXF 393 renal; 90.3% in the assay on SF-268 CNS. For the same molecule, the growth in the assay on SF-295 CNS was 89.8%; with SF-539 CNS, 96.4%; with UACC-257 melanoma, 75.4%; in the assay with M14 melanoma it was 85.2%.
Regarding `COc1cc2c(=O)n(C3CCCCCC3)c3c4cc[nH]c4ncc3c2cc1OC`, the growth with DU-145 prostate was 78%; in the assay on K-562 leukemia, 16%; in the assay with MALME-3M melanoma it was 113%; in the assay on MDA-MB-231 breast, 75.5%; in the assay on RXF 393 renal, 37.7%; in the assay on SF-268 CNS, 65.6%. In addition, the growth is 69.7% in the assay on SF-295 CNS, 17.1% in the assay on SF-539 CNS, 109% with UACC-257 melanoma and 92.6% with M14 melanoma.
`COc1ccc(-c2[nH]nc(N)c2-c2cc(OC)c3c(c2)OCO3)cc1`: the growth in the assay with DU-145 prostate is 92.3%; with K-562 leukemia, 22.4%; with MALME-3M melanoma, 46.9%; in the assay with MDA-MB-231 breast, 43%; with RXF 393 renal, 95.9%; with SF-268 CNS it was 64.9%. The growth with SF-295 CNS was 53.9%; in the assay on SF-539 CNS, 59.3%; with UACC-257 melanoma, 79.3%; with M14 melanoma it was 22.1%.
In the case of `COc1ccc(C(=O)N2NC(=O)/C(=C/c3ccc(F)cc3)N=C2c2ccccc2)cc1`, the growth is 113% in the assay with DU-145 prostate; 94.4% in the assay with K-562 leukemia; 91.4% in the assay with MALME-3M melanoma; 88.1% in the assay with MDA-MB-231 breast; 94.5% with RXF 393 renal; 105% in the assay on SF-268 CNS. Also, the growth is 80.4% in the assay on SF-295 CNS, 97% in the assay with SF-539 CNS, 99.3% in the assay with UACC-257 melanoma and 87.2% with M14 melanoma.
For the molecule `COc1ccc(/C=C2/C(=O)NC(SCC(=O)N3CCN(c4cc5c(cc4F)c(=O)c(C(=O)O)cn5C4CC4)CC3)=NC2N)cc1OC` (stereo not given), the growth in the assay with DU-145 prostate was 104%; in the assay with K-562 leukemia, 107%; in the assay on MALME-3M melanoma it was 108%; in the assay with MDA-MB-231 breast it was 106%; with RXF 393 renal, 109%; in the assay on SF-268 CNS, 96.8%. Further, the growth is 93.9% in the assay with SF-295 CNS, 101% in the assay on SF-539 CNS, 108% with UACC-257 melanoma and 106% with M14 melanoma.
In the case of `CC(C)c1ccc2occ(C=C3C(=O)NC(=O)NC3=O)c(=O)c2c1`, the growth in the assay on DU-145 prostate was 109%; in the assay with K-562 leukemia it was 72.7%; with MALME-3M melanoma, 93.7%; in the assay on MDA-MB-231 breast, 98.9%; in the assay with RXF 393 renal it was 87.4%; in the assay on SF-268 CNS it was 89.3%. Further, the growth in the assay on SF-295 CNS was 119%; with SF-539 CNS it was 121%; with UACC-257 melanoma, 96.1%; with M14 melanoma, 91.3%.
